Some test systems named below: SK-MEL-2 melanoma; EKVX NSCLC; SN12C renal; UO-31 renal; TK-10 renal; ACHN renal; CAKI-1 renal; CCRF-CEM leukemia; MOLT-4 leukemia; SR leukemia; RPMI-8226 leukemia; OVCAR-8 ovarian; OVCAR-5 ovarian; OVCAR-4 ovarian; SK-OV-3 ovarian; IGROV1 ovarian; OVCAR-3 ovarian; HS 578T breast; NCI/ADR-RES ovarian; A498 renal.
Holding throughout (assay): NCI-60 one-dose screen, 48 h (100 = growth as untreated, 0 = no growth, -100 = all killed)
Common to all, as to settings: 10 µM unless noted

This is part of a sample that, as a whole, favours compounds with a hit. Of some 83,000 tested, about 20% had one in any assay.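 Activity criterion: percent growth below 10, measured after cells in 96-well plates were exposed to a single compound concentration for 48 hours.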 Values without a mark were called inactive. Activity calls are given as the source filed them.

With `COC(=O)[C@@H]1CCCN1C(=O)[C@@H]1CCCN1C(=O)[C@H](Cc1ccccc1)NC(=S)Nc1cc(C(F)(F)F)cc(C(F)(F)F)c1`, the growth is -21.9% (active) with SK-MEL-2 melanoma; 75.7% in the test with EKVX NSCLC; 95% in the test with SN12C renal; 75.5% in the test on UO-31 renal; 85.1% in the test with TK-10 renal; 72.2% with ACHN renal. Also, the growth in the test on CAKI-1 renal was 72.3%; in the test on CCRF-CEM leukemia it was 53.4%; with MOLT-4 leukemia, 50.1%; with SR leukemia, 80.9%; in the test with RPMI-8226 leukemia, 43.9%; in the test with OVCAR-8 ovarian it was 41.6%. The growth is 88.4% in the test on OVCAR-5 ovarian; 77.9% with OVCAR-4 ovarian; 98.1% in the test on SK-OV-3 ovarian; 108% in the test with IGROV1 ovarian; 24.6% in the test with OVCAR-3 ovarian; 83.7% with HS 578T breast. In addition, the growth in the test on NCI/ADR-RES ovarian is 67.4%.
For `C=C1c2nc3ccccc3n2C=C(c2ccc(Cl)cc2)N1Cc1ccc(OC)cc1`, the growth in the test with SK-MEL-2 melanoma is 70.4%; in the test on EKVX NSCLC, 71.3%; in the test on SN12C renal, 92.2%; in the test with UO-31 renal it was 52.2%; in the test on TK-10 renal it was 138%; in the test on ACHN renal, 89.5%. Moreover, the growth with CAKI-1 renal was 85.7%; with A498 renal, 90.5%; in the test on CCRF-CEM leukemia it was 86.3%; with SR leukemia it was -2.2% (active); with RPMI-8226 leukemia, 30.9%; in the test with OVCAR-8 ovarian, 91.1%. The growth in the test with OVCAR-5 ovarian was 72.1%; in the test with OVCAR-4 ovarian, 71.6%; with SK-OV-3 ovarian, 85.8%; in the test on IGROV1 ovarian, 55.2%; in the test on OVCAR-3 ovarian, 85.4%; in the test on HS 578T breast, 104%. Besides, the growth in the test on NCI/ADR-RES ovarian was 62.7%.
As for `Cc1nn(-c2cc(=O)[nH]c3ccc(Cl)cc23)c(N)c1C#N`, the growth in the test with SK-MEL-2 melanoma is 100%; in the test on EKVX NSCLC it was 92.3%; with SN12C renal it was 102%; in the test with UO-31 renal, 70.7%; with TK-10 renal, 133%; in the test on ACHN renal, 99%. Moreover, the growth was 85.8% in the test with CAKI-1 renal; 101% in the test on CCRF-CEM leukemia; 110% in the test with MOLT-4 leukemia; 121% in the test on SR leukemia; 97.7% in the test with RPMI-8226 leukemia; 91.6% in the test on OVCAR-8 ovarian. For the same molecule, the growth with OVCAR-5 ovarian is 99.3%; with OVCAR-4 ovarian it was 89.2%; in the test on SK-OV-3 ovarian, 102%; with IGROV1 ovarian it was 73.1%; with OVCAR-3 ovarian, 105%; in the test with HS 578T breast it was 103%. In addition, the growth in the test on NCI/ADR-RES ovarian was 97.4%.
For the molecule `Brc1ccc(-c2csc(Nc3ccccn3)n2)cc1`, the growth in the test on SK-MEL-2 melanoma is 69.8%; in the test on EKVX NSCLC, 70%; in the test with SN12C renal, 95.7%; in the test with UO-31 renal, 75.8%; in the test with TK-10 renal, 101%; in the test with ACHN renal, 217%. In addition, the growth in the test with CAKI-1 renal is 84.2%; with A498 renal, 91.3%; in the test with CCRF-CEM leukemia it was 74.8%; in the test with SR leukemia, 68.8%; in the test on RPMI-8226 leukemia it was 68%; with OVCAR-8 ovarian, 101%. The growth in the test with OVCAR-5 ovarian was 92.4%; with OVCAR-4 ovarian, 50%; with SK-OV-3 ovarian, 82.7%; in the test with IGROV1 ovarian it was 79.4%; in the test with OVCAR-3 ovarian it was 82.9%; with HS 578T breast, 114%. The growth with NCI/ADR-RES ovarian is 74%.
With `CCN(CC)c1ccc(/C=N\NC(=O)/C=C/C=C/c2ccc3c(c2)OCO3)c(O)c1`, the growth was 65.7% with SK-MEL-2 melanoma; 52.2% in the test on EKVX NSCLC; 54.1% in the test on SN12C renal; 25% in the test on UO-31 renal; 37.8% in the test with TK-10 renal; 25.6% with ACHN renal. Besides, the growth was 29.3% with CAKI-1 renal; 21.7% in the test with CCRF-CEM leukemia; 18.3% in the test on MOLT-4 leukemia; 17.6% in the test on SR leukemia; 53.6% in the test on RPMI-8226 leukemia; 32.9% in the test with OVCAR-8 ovarian. Also, the growth in the test with OVCAR-5 ovarian was 60.9%; in the test with OVCAR-4 ovarian it was 15.3%; with SK-OV-3 ovarian, 39.5%; with IGROV1 ovarian, 38.2%; with OVCAR-3 ovarian it was 4.95% (active); in the test with HS 578T breast it was 68.1%. Moreover, in the test on NCI/ADR-RES ovarian, the growth was 17.6%.
On to `C(=C\c1nccc2c1[nH]c1ccccc12)/c1ccccc1`, for which the growth in the test with SK-MEL-2 melanoma is 37.4%; in the test on EKVX NSCLC, 38.3%; with SN12C renal, 46.2%; with UO-31 renal, 13.2%; in the test on TK-10 renal it was 34%; with ACHN renal, 35.6%. For the same molecule, the growth is -8.56% (active) in the test on CAKI-1 renal; 40.4% in the test on A498 renal; 49.1% in the test with MOLT-4 leukemia; 82.7% in the test on SR leukemia; 26.1% in the test on OVCAR-8 ovarian; 62.9% with OVCAR-5 ovarian. Further, the growth is 14.9% in the test with OVCAR-4 ovarian; 24.7% in the test with SK-OV-3 ovarian; -15.9% (active) in the test with IGROV1 ovarian; -13.3% (active) in the test with OVCAR-3 ovarian; 29.2% in the test with HS 578T breast; 15.5% in the test with NCI/ADR-RES ovarian.
Regarding `CCN1CCN(c2nc(NCCNc3ccnc4cc(Cl)ccc34)c3ccccc3n2)CC1`, the growth in the test on SK-MEL-2 melanoma was -71.4% (active); in the test with EKVX NSCLC, 53.3%; in the test with SN12C renal, -5.71% (active); with UO-31 renal, -75.2% (active); in the test with TK-10 renal, -19.4% (active); in the test on ACHN renal, -25.7% (active). The growth was 77.1% in the test with A498 renal; -12.8% (active) in the test with CCRF-CEM leukemia; 6.3% (active) with MOLT-4 leukemia; -25.5% (active) in the test with SR leukemia; -25.4% (active) in the test on RPMI-8226 leukemia; 2.98% (active) with OVCAR-8 ovarian. In addition, the growth with OVCAR-5 ovarian is 53.7%; in the test with OVCAR-4 ovarian, 33.7%; with SK-OV-3 ovarian it was 51.8%; in the test with IGROV1 ovarian, 28.6%; in the test on OVCAR-3 ovarian, 8.7% (active); in the test on HS 578T breast, 49.8%. The growth in the test on NCI/ADR-RES ovarian is 70.3%.
As to `COc1cc(-c2nn(-c3ccc(C)cc3)cc2C(=O)O)ccc1O`, the growth with SK-MEL-2 melanoma is 93.5%; with EKVX NSCLC, 88.3%; in the test with SN12C renal, 99.8%; in the test with UO-31 renal, 74.7%; in the test with TK-10 renal, 133%; with ACHN renal, 97.5%. Moreover, the growth is 110% with A498 renal; 97.5% in the test on CCRF-CEM leukemia; 83.2% in the test with MOLT-4 leukemia; 85.3% in the test with SR leukemia; 90.9% in the test on RPMI-8226 leukemia; 98.9% in the test with OVCAR-8 ovarian. In addition, the growth is 113% in the test on OVCAR-5 ovarian; 109% in the test with OVCAR-4 ovarian; 94% in the test with SK-OV-3 ovarian; 94.2% in the test with IGROV1 ovarian; 93.4% with OVCAR-3 ovarian; 103% in the test on HS 578T breast. In addition, the growth in the test on NCI/ADR-RES ovarian was 94.5%.

Values taken from PubChem BioAssay (NCI).
